The results in this text go back to PubChem BioAssay (NCI).

Values joined by “and” are separate entries in the source; they are usually repeats but may differ in a detail not shown here. Equal entries are not always repeated. Compounds without any hit were thinned out: in the full panel of roughly 83,000, 20% have a hit.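 How to read the values: 0–100, growth inhibition (40 = 60% inhibited); 0, no net growth; -100 to 0, cell death (-40 = 40% of starting cells died; -100 = all dead).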 The source holds several records for some structures; these can differ, active in one and inactive in another. Active and inactive are the calls of the source. Rule for the calls: active = growth percent below 10; inactive = the rest.

The test has as its system MDA-MB-468 breast. Description: NCI-60 one-dose screen, 48 h (100 = growth as untreated, 0 = no growth, -100 = all killed). The conditions noted are these: 10 µM unless noted.
For the compound `C=C[C@]1(C)C=C2C(=O)[C@@]3(O)OC[C@@]4(CCCC(C)(C)C43O)C2(O)C(O)C1` (stereo partly specified), the growth was -18.7% (active).
As for `O=S(=O)(Nc1ccc(I)cc1F)c1ccc(-c2cnc(C3CC3)o2)cc1`, the growth was -9.07% (active).
The same measure for `Cc1cc(N2CCOCC2)nc(N(CCNc2ccnc3cc(Cl)ccc23)Cc2cccs2)n1`: -15.2% (active).
The result for `CN(C)c1ccc(N=Nc2ccc3ccccc3c2)cc1` reads 5.06% (active).
The same measure for `CC(=O)N1N=C(c2ccc(Cl)cc2)CC1c1sc(Cl)nc1Cl` (stereo unspecified): 74.9% (inactive); for `COc1ccc(/C=C/c2n[nH]c3ccc(N4CCOC4=O)cc23)cc1`: -0.999% (active); for `CCCOC(=O)N[C@H]1CCc2cc(OC)c(OC)c(OC)c2-c2ccc(SC)c(=O)cc21`: -16.8% (active).
Take `CC(C)c1cc(CNc2nc(Nc3cc(C4CC4)[nH]n3)cc(N3CCN(C)CC3)n2)on1`: the growth is -34.8% (active).
The same measure for `CC(C)CC1C(=O)N2CCC[C@H]2C2(O)O[C@](NC(=O)C3C=C4c5cccc6[nH]c(Br)c(c56)C[C@H]4N(C)C3)(C(C)C)C(=O)N12` (stereo partly specified): 20.3% (inactive).
The same measure for `O=C(O)Cc1ccc(Cl)cc1`: 106% (inactive).
As to `CSc1nc2c(c(=O)n1C)C1(C(=O)N(Cc3ccccc3)c3ccccc31)c1c(nc(SC)n(C)c1=O)N2`, the growth is 86% (inactive).
The result for `COc1cc(C2C=C(c3ccc(C)cc3)Nc3nc(SC)[nH]c(=O)c32)ccc1Oc1ccnc2cc(Cl)ccc12` (stereo unspecified) reads 75.3% (inactive); that for `COc1ccc(Cn2cc3c(c2-c2cc(OC)c(OC)c(OC)c2)CCCc2cnoc2-3)cc1`, 48.6% (inactive).
For `OC1CCC(Oc2cccc3cnc(Nc4ccc5nc[nH]c5c4)nc23)CC1` (stereo unspecified), the growth was -42.4% (active) and 69.7% (inactive).
The result for `Cc1ccc(SCN2CCN(c3cccc(Cl)c3)CC2)cc1` reads 115% (inactive); that for `O=S(=O)(NCCNc1cc(-c2cn(-c3ccccc3)nc2-c2cccc(O)c2)ccn1)c1cccc(F)c1`, 15.2% (inactive); that for `CCN1CCN(Cc2ccc(NC(=O)c3cccc(C#Cc4cccc5[nH]nc(N)c45)c3)cc2C(F)(F)F)CC1`, -30.6% (active).
The same measure for `Cc1ccc(NCc2cn(-c3ccc(C(=O)O)cc3)nc2-c2ccc(C(=O)O)cc2)cc1`: 120% (inactive); for `CCOc1c(B(O)O)cccc1-c1nc2ccc3[nH]ncc3c2c2c1CCCC2`: 51.1% (inactive); for `CCOC(=O)C1=C(C)N=C2SC=C(c3ccc(F)cc3)N2[C@H]1c1cn(-c2ccccc2)nc1-c1ccc(Cl)cc1`: 91.1% (inactive).
The same measure for `Clc1c(Cl)[n+](Cc2ccc3ccccc3c2)cn1Cc1ccc2ccccc2c1`: -22.6% (active).
As to `Fc1cnc(NC2CC2)nc1-c1cnc2ccc(N3CCOCC3)cn12`, the growth was -29.6% (active).
The result for `Cc1ccc(NC(=O)c2nc(S(C)=O)oc2-c2ccc(F)cc2)cc1Nc1nccc(-c2cccnc2)n1` (stereo unspecified) reads 10.6% (inactive); that for `C#Cc1cccc(NC(=O)c2cccc(NC(=O)CCl)c2)c1`, -52.7% [8.25 µM] (active).
Regarding `COC(=O)[C@@H]1[C@H]2C[C@H]3c4[nH]c5cc(OC)ccc5c4CCN3C[C@@H]2C[C@H](OC(=O)/C=C/c2ccnc(OC)c2)[C@H]1OC`, the growth is 76.9% (inactive).
The same measure for `CCOC(=O)c1ccc2c(c1)nc(-c1ccc(Cl)cc1)n2-c1cc(C(C)(C)C)[nH]n1`: 18.7% (inactive); for `CC1=C(C)C(=O)C(Nc2cccc(C(F)(F)F)c2)=C(Cl)C1=O`: -65.6% (active); for `COc1ccc2c(c1)/C(=C\c1sc(=S)[nH]c1O)C(C(=O)O)=N2`: 98.2% (inactive).
Regarding `CC(=O)O[C@H]1[C@@H]2OC(=O)C(CSc3ccccc3)[C@@H]2C[C@H]2O[C@]2(C)CC/C=C(\C)CCC[C@@H]1C` (stereo partly specified), the growth was -10% (active).
The same measure for `c1ccc(CCCCc2ccc3ccccc3n2)cc1`: 111% (inactive).
The same measure for `O=C(CCCCCCCCC(=O)N/N=C\c1cc(Cl)ccc1O)N/N=C\c1cc(Cl)ccc1O`: -16% (active).
Regarding `COc1ccc2c(c1)NC(=O)CN2c1nc(NC2CC2)nc2ccccc12`, the growth is 8.4% (active).
The result for `Fc1ccc(Nc2nc(Nc3ccc(-c4nc5ccccc5[nH]4)cc3)nc(N3CCCC3)n2)cc1` reads 83.6% (inactive); that for `CC(C)C1C2=C(NCCN1C(=O)c1ccncc1)C(C)(C)N(Cc1ccccc1)C2=O` (stereo unspecified), 110% (inactive).
The same measure for `N#Cc1ccc(OC(=O)Nc2ccc(Cl)c(Cl)c2)cc1`: 42.9% (inactive).
`Cc1onc(-c2c(F)cccc2Cl)c1-c1ncc(-c2ccc(Br)cc2)o1`: the growth is 28.4% (inactive).
